Results on 27 molecules are retold here after PubChem BioAssay (Tox21).

A short description of test [1]: qHTS assay to test for compound auto fluorescence at 535 nm (green) in HEK293 cells (AID 720680). Background: Quantitative high-throughput screening tests each substance at several concentrations.
Test [2] can be described thus: qHTS assay to test for compound auto fluorescence at 460 nm (blue) in HEK293 cell free culture (AID 720681). Further: potency means the concentration at half of the fitted maximal effect. The gist of the method: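 Compounds were added to cell-free DMEM with 10% FBS and fluorescence read directly. The blue channel used 405 nm excitation and 460 nm emission, with triamterene as the reference fluorophore.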
Test [3] can be described thus: qHTS assay to test for compound auto fluorescence at 535 nm (green) in HEK293 cell free culture (AID 720682). A digest of the protocol:
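DMEM + 10% FBS, cell-free; cpd or DMSO pinned in; Ex485/Em535 read; output as fluorescein-equivalent signal.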

The nature of test [4]: qHTS assay to test for compound auto fluorescence at 590 nm (red) in HEK293 cell free culture (AID 720683). A digest of the protocol: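 Cell-free wells of DMEM with 10% FBS received compound, and intrinsic fluorescence was read at excitation/emission 540/590 nm. Values expressed as equivalence to Rose Bengal sodium.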
Test [5] can be described thus: qHTS assay to test for compound auto fluorescence at 590 nm (red) in HepG2 cell free culture (AID 720684). A digest of the protocol:
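Compound was pinned into wells holding MEM with 10% FBS and no cells, and red fluorescence was read at Ex/Em 540/590 nm. Signal is expressed as auto fluorescence equivalency relative to Rose Bengal sodium.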

Test [6] in a line: qHTS assay to test for compound auto fluorescence at 460 nm (blue) in HepG2 cell free culture (AID 720685). Further: potency means the concentration at half of the fitted maximal effect. A digest of the protocol: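 Compound (23 nL) or DMSO pinned into cell-free MEM with 10% FBS; blue fluorescence read at 405/460 nm excitation/emission, expressed as auto-fluorescence equivalency to triamterene.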
A short description of test [7]: qHTS assay to test for compound auto fluorescence at 535 nm (green) in HepG2 cell free culture (AID 720686).
Test [8] can be described thus: qHTS assay to test for compound auto fluorescence at 460 nm (blue) in HepG2 cells (AID 720687). A digest of the protocol:
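HepG2 cells in MEM with 10% FBS, attached overnight at 37 C, were exposed to compound or DMSO for 1 hr at 37 C, 5% CO2. Blue fluorescence was read at 405/460 nm, with triamterene as reference fluorophore.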

Test [9] has as its target Glucocorticoid receptor (Homo sapiens) (UniProt P04150). Kind of test: qHTS assay to identify small molecule antagonists of the glucocorticoid receptor (GR) signaling pathway (AID 720692; active means well fitted inhibition curve with a large enough effect in the signal ratio in the repeat runs, not every such curve was filed as active; the % refers to the signal ratio; further: potency means the concentration at half of the fitted maximal effect). A digest of the protocol: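 Fluorescence from cleaved LiveBLAzer B/G FRET substrate reports GRE-driven beta-lactamase in HeLa cells; compounds are tested against 5 nM dexamethasone (final) over 18 h at 37 C, substrate incubation 2 h at room temperature.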

Test [10] shares this target. Kind of test: qHTS assay to identify small molecule agonists of the glucocorticoid receptor (GR) signaling pathway (AID 720691; active means well fitted activation curve with a large enough effect in the signal ratio in the repeat runs, not every such curve was filed as active; the % refers to the signal ratio). The note with it: GR-bla HeLa, beta-lactamase reporter ratio, 18 h; activation: at 62.4 µM (top of the series) unless noted. A digest of the protocol:
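Beta-lactamase reporter activity, read as fluorescence intensity, was measured in GR-bla HeLa cells exposed to compounds for 18 h at 37 C and then loaded with LiveBLAzer B/G FRET substrate for 2 h at room temperature.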

Values joined by “and” are separate entries in the source; they are usually repeats but may differ in a detail not shown here. Equal entries are not always repeated. Results filed as inconclusive are left out. Active and inactive are the calls of the source. Unless noted, the call rests on the fitted dose curve; in most records, active means well fitted curve in the direction sought with a large enough effect in the repeat runs; inconclusive means weak or mixed curves; inactive means flat fitted curve, though single readings scatter.
Tags describe the fitted curve by direction and shape or compound fluorescence and quenching.

Sequence of Glucocorticoid receptor (Homo sapiens) (P04150 whole entry, looked up): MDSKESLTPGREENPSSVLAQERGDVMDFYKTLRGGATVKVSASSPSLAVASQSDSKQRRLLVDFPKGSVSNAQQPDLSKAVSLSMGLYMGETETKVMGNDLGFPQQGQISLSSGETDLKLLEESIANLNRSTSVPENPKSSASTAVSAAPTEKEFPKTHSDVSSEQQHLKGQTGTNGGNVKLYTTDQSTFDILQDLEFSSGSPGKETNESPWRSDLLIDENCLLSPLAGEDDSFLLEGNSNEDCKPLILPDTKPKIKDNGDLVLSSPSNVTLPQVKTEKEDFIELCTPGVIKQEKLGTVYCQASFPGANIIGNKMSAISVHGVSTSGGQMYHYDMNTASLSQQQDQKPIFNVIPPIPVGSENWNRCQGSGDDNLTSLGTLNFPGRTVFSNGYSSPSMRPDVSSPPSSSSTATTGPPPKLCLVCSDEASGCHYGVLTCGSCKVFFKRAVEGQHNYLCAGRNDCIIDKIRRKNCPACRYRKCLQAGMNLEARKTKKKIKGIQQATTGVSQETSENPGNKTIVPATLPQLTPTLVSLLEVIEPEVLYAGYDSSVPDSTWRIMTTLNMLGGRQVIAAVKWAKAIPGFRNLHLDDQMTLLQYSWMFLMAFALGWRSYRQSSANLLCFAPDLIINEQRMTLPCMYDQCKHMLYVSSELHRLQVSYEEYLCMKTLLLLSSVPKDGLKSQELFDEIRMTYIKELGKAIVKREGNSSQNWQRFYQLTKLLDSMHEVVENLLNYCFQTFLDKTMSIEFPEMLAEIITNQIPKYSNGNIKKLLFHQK

For the molecule `O=Nc1ccc(O)cc1`, the result in [1], in test [3], in test [4], in [5], in test [7] and in test [8] was inactive. The Potency entry in test [2], in [6] and in test [9] was “inactive” in each case.

For `C=C(C)C(=O)OCCC[Si](OC)(OC)OC`, the molecule was called inactive in test [1], in test [3], in [4], in test [5], in test [7] and in test [8]. Moreover, the Potency entry in test [2], in test [6] and in test [9] was “inactive” each time.

Turning to `Nc1nc2ncc(CNc3ccc(C(=O)N[C@@H](CCC(=O)O)C(=O)O)cc3)nc2c(=O)[nH]1`, the outcome in test [1], in [3], in [4], in test [5] and in [7] was inactive. Also, the figures for the Potency in [2] and in test [6] were 35.5 µM (active) and 35.5 µM [fluorescent] (active), respectively. The Potency result in test [10] and in test [9] was “inactive” in each case.

As for `CS(=O)(=O)c1ccc([C@@H](O)[C@@H](CO)NC(=O)C(Cl)Cl)cc1`, the molecule was called inactive in test [1], in [3], in test [4], in [5], in test [7] and in [8]. Also, the Potency entry in test [2], in test [6] and in test [9] was “inactive” in each case.

Consider `CCOC(=O)[C@H](CCc1ccccc1)N[C@@H](C)C(=O)N1Cc2ccccc2C[C@H]1C(=O)O`, for which the molecule was called inactive in [1], in test [3], in [4], in [5], in [7] and in test [8]. Further, the Potency result in test [2], in [6] and in test [9] was “inactive” each time.

Consider `OCC#CCO`, for which the call in test [1], in test [3], in test [4], in test [5], in test [7] and in [8] was inactive. Besides, the Potency entry in [2], in test [6] and in [9] was “inactive” each time.

As to `CCOC(=O)C1OC1c1ccccc1` (stereo not given), the call in [1], in [3], in test [4], in test [5], in [7] and in test [8] was inactive. Moreover, the Potency entry in test [2], in test [6] and in [9] was “inactive” throughout.

On to `CC(=O)Nc1ccc(C(=O)O)cc1`, for which the result in test [1], in test [3], in test [4], in test [5], in test [7] and in test [8] was inactive. Moreover, the Potency entry in test [2], in test [6] and in test [9] was “inactive” in each case.

Take `CCCCOCCOCCOC(=O)CCCCC(=O)OCCOCCOCCCC`: the molecule was called inactive in test [1], in test [3], in test [4], in [5], in [7] and in test [8]. The Potency entry in test [2], in test [6] and in test [9] was “inactive” in each case.

In the case of `CCCCCCCCCC(=O)O`, the outcome in test [1], in [3], in test [4], in test [5], in [7] and in [8] was inactive. For the same molecule, the Potency result in [2], in [6] and in test [9] was “inactive” throughout.

For `CCCCCCCCC`, the call in [1], in test [3], in test [4], in [5], in test [7] and in test [8] was inactive. The Potency result in [2], in [6] and in test [9] was “inactive” in each case.

In the case of `NCCNCCNCCNCCN`, the molecule was classed as inactive in [1], in test [3], in [4], in test [5], in [7] and in test [8]. Besides, the Potency entry in test [2], in test [6] and in [9] was “inactive” each time.

For the molecule `NC(=O)/N=N/C(N)=O`, the result in test [1], in test [3], in test [4], in test [5], in test [7] and in test [8] was inactive. For the same molecule, the Potency result in [2], in test [6] and in [9] was “inactive” in each case.

Take `Cc1cc(NS(=O)(=O)c2ccc(N)cc2)no1`: the result in test [1], in test [3], in [4], in [5], in test [7] and in test [8] was inactive. Moreover, the Potency result in test [2], in test [6] and in [9] was “inactive” each time.

As to `CCCCCCC(C)(C)S`, the result in test [1], in test [3], in [4], in test [5], in test [7] and in test [8] was inactive. For the same molecule, the Potency entry in [2], in [6], in [10] and in test [9] was “inactive” in each case.

Take `Oc1c(Cl)cc(Cl)c(Cl)c1Cl`: the call in test [1], in [3], in test [4], in test [5], in [7] and in test [8] was inactive. Moreover, the Potency entry in test [2] and in test [6] was “inactive” throughout. Further, the Potency in test [9] is 49 µM (active).

On to `COCC(=O)O`, for which the outcome in test [1], in test [3], in test [4], in [5], in test [7] and in test [8] was inactive. Also, the Potency result in test [2], in [6] and in test [9] was “inactive” each time.

On to `Clc1ccc(Cl)c(Cl)c1Cl`, for which the result in test [1], in test [3], in test [4], in test [5], in [7] and in [8] was inactive. The Potency entry in [2], in test [6] and in test [9] was “inactive” throughout.

Consider `Cc1ccc(N)c(S(=O)(=O)O)c1`, for which the result in [1], in test [3], in [4], in test [5], in test [7] and in test [8] was inactive. Besides, the Potency entry in test [2], in test [6] and in test [9] was “inactive” each time.

As to `CN(C)c1cccc(O)c1`, the molecule was called inactive in test [1], in test [3], in [4], in [5], in [7] and in test [8]. For the same molecule, the Potency result in test [2], in [6] and in test [9] was “inactive” in each case.

On to `C[C@@H]1O[C@@H](OC[C@H]2O[C@@H](Oc3c(-c4ccc(O)c(O)c4)oc4cc(O)cc(O)c4c3=O)[C@H](O)[C@@H](O)[C@@H]2O)[C@H](O)[C@H](O)[C@H]1O`, for which the outcome in test [1], in [3], in test [4], in [5], in test [7] and in [8] was inactive. In addition, the Potency entry in [2], in [6], in [10] and in test [9] was “inactive” throughout.

As to `O=S(=O)(O)c1cc(S(=O)(=O)O)c2c(N=Nc3ccccc3)c(O)ccc2c1`, the call in [1], in [3], in test [4], in test [5], in [7] and in [8] was inactive. The Potency result in test [2], in test [6], in test [10] and in [9] was “inactive” in each case.

Turning to `CCCCOCCO`, the molecule was classed as inactive in test [1], in [3], in test [4], in [5], in [7] and in [8]. Besides, the Potency result in test [2], in test [6], in test [10] and in test [9] was “inactive” each time.

Take `Cc1cc(Cc2ccc(N)c(C)c2)ccc1N`: the molecule was classed as inactive in test [1], in test [3], in test [4], in test [5], in [7] and in test [8]. In addition, the Potency entry in [2], in test [6] and in test [9] was “inactive” in each case.

Take `CCCCCCCCCCC=CC1CC(=O)OC1=O` (stereo not given): the result in [1], in test [3], in test [4], in [5], in test [7] and in test [8] was inactive. The Potency result in test [2], in [6] and in test [10] was “inactive” throughout. Besides, the Potency in test [9] is 15.6 µM (active) and 49 µM (active).

As for `O=C1N=C(O)CN1/N=C/c1ccc(-c2ccc([N+](=O)[O-])cc2)o1`, the molecule was classed as inactive in test [1], in test [3], in [4], in [5], in test [7] and in test [8]. Moreover, the Potency result in test [2], in test [6] and in test [9] was “inactive” in each case.

In the case of `CN(C)c1ccc(C(=N)c2ccc(N(C)C)cc2)cc1`, the molecule was called inactive in test [1], in [3], in test [4], in test [5] and in [7]. In addition, in [6], the Potency entry is “inactive”.
